Source: PubChem
A selection: hits, their analogues and other compounds. The true share with any hit is near 0.76%.
UGM FP inh: inhibitors of M. tuberculosis UDP-galactopyranose mutase | P9WIQ1 | purified UGM, fluorescence polarization probe displacement | inhibition, % at 10 µM | 320,000 compounds, 0.06% hits; in the data active means inhibition above about 10%, passing the limit was not always enough; inconclusive means no clear call, values can overlap the other calls
PrP 5UTR inh: suppresses PrP 5' UTR mRNA reporter expression; cell-based PrP 5' UTR mRNA reporter, plate reader; inhibition, % (no concentration beside the values); 340,000 compounds, 0.35% hits; in the data active means inhibition above about 52%
Mtb bLac sens: beta-lactam sensitization of Mtb H37Rv; M. tuberculosis H37Rv growth with meropenem, percent inhibition; 330,000 compounds, 0.27% hits; inhibition, % at 25 µM; AID 434955; call rule not given here;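 further: growth measured after seven days incubation then overnight dye step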
Vc quorum ag: quorum light induction in luxS cqsA deficient V. cholerae; V. cholerae BH1578 lux reporter, luminescence, 6 h; activation, % at 18.7 µM; 350,000 compounds, 0.16% hits; AID 588436; in the data active means activation mostly above about 9.7%, no sharp cut-off; inconclusive means no clear call, values can overlap the other calls; inactive means mostly below about 3.7%
Rv3671c inh: Rv3671c (M. tuberculosis) protease inhibition | P9WHR9 | inhibition, % at 5.96 µM | 320,000 compounds, 0.048% hits | AID 2606; in the data active means inhibition above about 38%;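 further: extracellular domain of Rv3671c used as enzyme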
Target sequence (P9WHR9 whole entry, looked up, the tested form may be a part): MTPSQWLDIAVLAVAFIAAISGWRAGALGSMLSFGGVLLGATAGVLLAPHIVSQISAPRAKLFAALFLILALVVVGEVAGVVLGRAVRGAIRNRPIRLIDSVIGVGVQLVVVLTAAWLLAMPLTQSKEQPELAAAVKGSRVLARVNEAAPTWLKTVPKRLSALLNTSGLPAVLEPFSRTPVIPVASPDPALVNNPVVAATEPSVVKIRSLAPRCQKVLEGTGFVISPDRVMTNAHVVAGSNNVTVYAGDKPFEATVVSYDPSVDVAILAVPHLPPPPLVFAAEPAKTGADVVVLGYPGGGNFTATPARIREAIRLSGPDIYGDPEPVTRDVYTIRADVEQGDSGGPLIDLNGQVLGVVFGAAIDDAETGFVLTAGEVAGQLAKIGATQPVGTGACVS
FadD28 FP inh: blocks FadD28 binding to the bisubstrate probe; fluorescence polarization; inhibition, % at 12.5 µM; 360,000 compounds, 0.22% hits; in the data active means inhibition above about 8.5%, passing the limit was not always enough; inconclusive means no clear call, values can overlap the other calls
Of the large screens only hits and unclear results are named; the others gave an inactive call.

Cc1cc(C(=O)COC(=O)c2cccc(NS(C)(=O)=O)c2)c(C)n1CC1CCCO1 (stereo not drawn)	none
CCCCCCCCCCCCCCCC[N+](C)(C)C	FadD28 FP inh 24
Cc1cccc(C)c1C(O)c1ncc(-c2cccc3ccccc23)[nH]1 (stereo not drawn)	none (no result: UGM FP inh, PrP 5UTR inh, Mtb bLac sens, Rv3671c inh)
CCOc1ccc(N2CC(C(=O)Nc3ccc(S(=O)(=O)Nc4ncccn4)cc3)CC2=O)cc1 (stereo not drawn)	none
C=CCn1c(SCC(=O)NC2CC2)nc2sc(CC)cc2c1=O	none
CC1CC(C)CN(C(=O)c2ccc3c(c2NCCO)C(=O)c2ccccc2C3=O)C1 (stereo not drawn)	none
COc1ccc(NC(=O)CN(C)C(=O)c2cccc(S(=O)(=O)N3CCN(Cc4ccccc4)CC3)c2)cc1	none
O=C(CCn1c(=O)oc2ccccc21)Nc1cccc(Cl)c1	none
Cc1ccc(NC(=O)CSCC(=O)N(C)CC(=O)Nc2cccc3ccccc23)cc1	none
Cc1ccc(F)c(S(=O)(=O)NC(=O)C2(C)CCN2C(=O)c2sccc2C)c1 (stereo not drawn)	none (no result: UGM FP inh, PrP 5UTR inh, Mtb bLac sens, Rv3671c inh)
Cc1nc2cc(NC(=O)N3CCCCC3)ccc2n1C	none
Cc1ccc(S(=O)(=O)/N=C2/NC(=O)/C(=C/c3cc([N+](=O)[O-])ccc3O)S2)cc1	FadD28 FP inh 33
Cn1c(N)c(C(=O)N2CCN(c3ccccc3)CC2)c(=O)n(C)c1=O	none (no result: UGM FP inh, PrP 5UTR inh, Mtb bLac sens, Rv3671c inh)
COC(=O)c1ccc(C2c3c(oc4ccc(F)cc4c3=O)C(=O)N2CCO)cc1 (stereo not drawn)	none
NC(=O)c1cc(-c2csc(NCCc3ccccc3)n2)ccc1O	FadD28 FP inh 15
CCOC(=O)CNc1ccc2c(c1)OCO2	UGM FP inh 12
C/C=C1\NC(=O)[C@H](C)NC(=O)[C@@H](NC(=O)[C@H](Cc2ccc(O)cc2)NC(=O)[C@@H](NC(=O)/C(C)=C/C)C(C)C)[C@@H](C)OC(=O)[C@H](CCCc2ccc(O)cc2)NC(=O)[C@@H](CCC(=O)OC)NC1=O	none (no result: UGM FP inh, PrP 5UTR inh, Mtb bLac sens, Vc quorum ag, Rv3671c inh)
Nc1ccc(S(=O)(=O)Nc2nccs2)cc1N=Nc1ccccc1[N+](=O)[O-]	FadD28 FP inh 12 (no result: UGM FP inh, Mtb bLac sens, Vc quorum ag, Rv3671c inh)
Cc1cc(C(=O)OCC(=O)Nc2ccc(F)c(F)c2F)c(C)o1	none
COc1cc(/C=C2\S/C(=N/S(=O)(=O)c3ccc(C)cc3)NC2=O)c([N+](=O)[O-])cc1OC	none
O=C(NN1C(=O)/C(=C/c2ccc(O)c(O)c2)SC1=S)c1ccccc1	FadD28 FP inh 42.7
COc1cccc(C(=O)/C=C/Nc2ccc(S(=O)(=O)Nc3onc(C)c3C)cc2)c1	none
O=C(Nc1ccc(OCc2ccccc2)cc1)c1cccnc1	none
Cc1n[nH]c(=O)c2c(NC(=O)CSc3nnc(-c4ccco4)n3C)oc(C)c12	UGM FP inh 46.9
CCCCCCCCCCCCCCCC[N+](C)(C)CCl	FadD28 FP inh 20 (no result: UGM FP inh, Mtb bLac sens, Rv3671c inh)
COc1cccc(CN2CCC(N(CCc3ccccc3)Cc3ccccc3)CC2)c1OC	none
COc1ccc(OC)c(NC(=O)C2=C(C)Nc3ncnn3C2c2cccs2)c1 (stereo not drawn)	Vc quorum ag active
O=C(NCc1ccco1)Nc1cccc(-c2ccccc2)c1	none (no result: UGM FP inh, Mtb bLac sens, Rv3671c inh)
N/C(=N\N=C/c1ccc(-c2ccc(O)c(C(=O)O)c2)o1)N[N+](=O)[O-]	FadD28 FP inh 12.3
Cc1cccc(NC(=O)Cn2cnc3ccccc3c2=O)c1C	none
CCN(CC)S(=O)(=O)c1cc(C(=O)OCC(=O)Nc2cccc(Br)c2)ccc1F	FadD28 FP inh 56
Cc1noc(NS(=O)(=O)c2ccc(NC(=O)/C=C/c3ccc(Br)cc3)cc2)c1C	FadD28 FP inh 9.7 (no result: Rv3671c inh)
COC1=CC(=O)C(O)=C(CCCCCCC/C=C/CCCCCCCC2=C(O)C(=O)C=C(OC)C2=O)C1=O	FadD28 FP inh 22
O=C(Nc1cc(SCCO)cc([N+](=O)[O-])c1)c1ccco1	none
O=C(Nc1ccc(S(=O)(=O)N2CCCCC2)cc1)c1ccc(CN2CCc3ccccc3C2)cc1	Vc quorum ag 16.7
Cc1ccc(C(=O)NN2C(=O)/C(=C/c3cccn3C)SC2=S)cc1	FadD28 FP inh 12.8 (no result: Mtb bLac sens)
COc1ccc(CCN(C)C2CCCN(C(=O)CCC(F)(F)F)C2)cc1OC (stereo not drawn)	none
Cc1noc(NS(=O)(=O)c2ccc(NC(=O)C(C)(C)C)cc2)c1C	none
Oc1ccc(C(=S)N2CCCCC2)cc1	none (no result: Vc quorum ag)
CCN(CC)c1ccc(/C=N/NC(=O)c2ccc3nc[nH]c3c2)c(O)c1	FadD28 FP inh 27.4
Cc1ccc(S(=O)(=O)Oc2ccccc2/C=N/Nc2ccc(C(=O)O)cc2)cc1	FadD28 FP inh 9.1
Cc1ccc(C(=O)N2CCN(S(=O)(=O)c3cc(Br)ccc3Br)CC2)o1	none
Cc1noc(NS(=O)(=O)c2ccc(NC(=O)Nc3ccc(Cl)c(Cl)c3)cc2)c1C	FadD28 FP inh 31.2
O=C1NC(=Nc2ccccc2Cl)S/C1=C\c1cc([N+](=O)[O-])ccc1O	FadD28 FP inh 30
Nc1ccc2c(c1)-c1ccccc1S(=O)(=O)N2	FadD28 FP inh 25
Cc1ccc(CNC(=O)c2ccc3c(=O)[nH]c4c(C(=O)NCC5CCCO5)sc(=S)n4c3c2)cc1 (stereo not drawn)	FadD28 FP inh 60
CC1=C(C(=O)N2CCOCC2)CC(CC(=O)NCCCCc2ccccc2)C(=O)N1CCCN1CCCC1=O (stereo not drawn)	none (no result: UGM FP inh, PrP 5UTR inh, Mtb bLac sens, Rv3671c inh)
CCCCCCCCCCCCCCCC[N+](C)(C)CC	FadD28 FP inh 19
CCOc1ccccc1N1CCN(C2=C(NS(=O)(=O)c3cccs3)C(=O)c3ccccc3C2=O)CC1	FadD28 FP inh 14
CCOc1ccc(S(=O)(=O)N2CCCC(C(=O)NC3CC3)C2)cc1Cl (stereo not drawn)	none
C/C=C1\NC(=O)[C@H](CC(N)=O)N(C)C(=O)C([C@@H](C)O)NC(=O)C(CCCc2ccc(OC)cc2)NC(=O)[C@H](C(C)C)NC(=O)/C(=C\C)NC(=O)[C@H](O)[C@@H](C[C@@H](O)CCCCCCC)NC(=O)[C@H](C)NC(=O)CN(C)C(=O)[C@H](CCC(N)=O)NC1=O (stereo partly drawn)	FadD28 FP inh 11.5 (no result: UGM FP inh, Mtb bLac sens, Rv3671c inh)
C/C(=N/NC(=O)c1sc(=S)n(C)c1C)c1ccccc1	none
O=Nc1c(O)n(Cc2ccccc2)c2ccccc12	Vc quorum ag 81
COc1cc(C(=O)N2CCCC(c3cc(C(=O)NCc4ccccc4)no3)C2)cc(OC)c1C (stereo not drawn)	none (no result: UGM FP inh, PrP 5UTR inh, Mtb bLac sens, Rv3671c inh)
Cc1c(C(=O)O)cccc1-c1ccc(/C=N/n2cnnc2)o1	none
CCN(CC(=O)NCc1ccc(Cl)cc1)C(=O)Cc1ccccc1[N+](=O)[O-]	none (no result: Rv3671c inh)
Cc1c(Br)c([N+](=O)[O-])nn1C(C)C(=O)Nc1ccc2c(c1)OCO2 (stereo not drawn)	Vc quorum ag 55
O=C(O)CCNc1cc(N2CCN(C(=O)c3ccco3)CC2)c2noc3c2c1C(=O)c1ccccc1-3	FadD28 FP inh 22
CCN(CCO)c1ccc(Nc2cc(-c3ccc(-c4ccccc4)cc3)ncn2)cc1	none (no result: UGM FP inh, PrP 5UTR inh, Mtb bLac sens, Rv3671c inh)
COc1ccc(-c2csc(/C(C#N)=C\c3ccc(OC)c([N+](=O)[O-])c3)n2)cc1	none
CCOc1ccc(/C=C2\N=C(c3cccs3)OC2=O)cc1OC	UGM FP inh 38.1 (no result: PrP 5UTR inh, Vc quorum ag, FadD28 FP inh)
